Screening data as filed in PubChem.
D3 antag: blocks the human D3 dopamine receptor. P35462. D3R cells, DiscoveRx beta-arrestin luminescence, antagonist mode; stronger effect = lower value. max response, negative = inhibition, %. 360,000 compounds, 2.5% hits. AID 652054; in the data active = max response below about -50%; inconclusive = no clear call, values can overlap the other calls
Target sequence (P35462 whole entry, looked up): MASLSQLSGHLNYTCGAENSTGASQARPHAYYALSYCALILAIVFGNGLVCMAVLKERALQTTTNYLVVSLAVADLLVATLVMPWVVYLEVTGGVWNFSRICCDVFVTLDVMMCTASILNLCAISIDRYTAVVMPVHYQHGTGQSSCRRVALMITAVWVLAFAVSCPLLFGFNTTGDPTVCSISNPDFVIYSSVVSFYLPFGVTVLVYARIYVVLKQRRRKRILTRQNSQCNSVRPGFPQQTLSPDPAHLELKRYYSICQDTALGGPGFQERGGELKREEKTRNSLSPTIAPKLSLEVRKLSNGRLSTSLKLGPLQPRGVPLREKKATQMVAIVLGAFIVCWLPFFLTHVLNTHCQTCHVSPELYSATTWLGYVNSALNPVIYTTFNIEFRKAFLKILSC
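Cells plated overnight at 1500 cells/well, then exposed to library compounds with dopamine controls for 90 minutes at 37 degrees C. DiscoveRx reagent added for 30–60 minutes at room temperature; luminescence read, quantitative HTS format.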
TSHR antag: antagonists of human thyroid stimulating hormone receptor; P16473; TSHR-expressing cells, TSH-stimulated cAMP HTRF, 2 h; stronger effect = lower value; activity change, negative = inhibition, % at 11.5 µM; 330,000 compounds, 0.2% hits; AID 504810;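 active = activity change below a set negative limit, meaning inhibition stronger than a set level, cut at about -70% in these data; inconclusive = activity change between two set negative limits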
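Competitive HTRF cAMP read-out (cryptate anti-cAMP antibody, cAMP-d2; 30 min, room temperature) in freshly harvested TSHR cells. Compounds added before TSH at EC80 (4nM final), followed by 2 hours' incubation at 37 deg C.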
D3 ag: agonists of human D3 dopamine receptor. P35462. D3R DiscoveRx beta-arrestin cells, luminescence, 90 min. max activation, %. 410,000 compounds, 0.58% hits. AID 652048; in the data active = max activation above about 30%
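Cells at 1500/well, incubated overnight, then treated with pinned compounds (dopamine as control) for 90 min at 37 degrees C. DiscoveRx reagent added for 30 - 60 minutes at room temperature; luminescence read.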
B2AR arrestin: agonists driving beta-arrestin recruitment to human beta2-adrenergic receptor; P07550; beta-arrestin recruitment to beta2AR, cell-based reporter; Potency, µM (doses to about 46.1 µM), most hits filed as activators; 330,000 compounds, 0.02% hits; active = well fitted activation curve with a large enough effect; inconclusive = small, poorly fitted or top-dose-only effect; also: nearly all actives have a fitted effect of over 65% in size
Large screens that a line does not name were inactive. Only some compounds are listed: those with a hit (about 2.9% of all), similar ones and a draw of the others.

Nc1c(C(=O)c2ccccc2)sc2c1c(=O)[nH]c(=O)n2-c1ccccc1	D3 antag -53
O=C(Nc1nnc(-c2ccccc2)s1)c1ccc(Cl)c(S(=O)(=O)N2CCOCC2)c1	none (no result: D3 antag, D3 ag)
COC(=O)c1ccc(C)cc1	none
Cc1ccc(CNS(=O)(=O)c2cnc(N)nc2)cc1	none (no result: D3 antag, TSHR antag, B2AR arrestin)
C=C(C)C1CC=C(CN2CCC(O)CC2)CC1 (stereo not given)	D3 antag inconclusive
COc1cc(N)c(Cl)cc1C(=O)NC1CCN(Cc2ccccc2)CC1	D3 antag -108.3 (no result: TSHR antag, B2AR arrestin)
COc1ccc2[nH]c3c(c2c1)CCN1C(=O)C(CC(=O)NCC24CC5CC(CC(C5)C2)C4)C[C@H](C(=O)N(C(C)C)C(C)C)[C@@]31C (stereo not given in full)	D3 ag 37
Nc1nonc1N/N=C/c1c(O)ccc2ccccc12	none
CCOc1ccc2oc(=O)cc(CN3CCN(C(=O)c4ccc(Cl)cc4)CC3)c2c1	none (no result: D3 antag, TSHR antag, B2AR arrestin)
CCCCNS(=O)(=O)CCNCc1ccc(OC)cc1	none
Cc1cc2ccccc2c(=O)n1CC(=O)N1CCN(c2cccc(Cl)c2)CC1	none
Cc1ccc2ccc(C(Nc3ccccn3)c3ccccc3)c(O)c2n1 (stereo not given)	D3 antag -59
O=C(NC1CCOc2ccccc21)c1ccccn1 (stereo not given)	TSHR antag -92
CNCCC=C1c2ccccc2CCc2ccccc21	D3 antag -91
COc1ccccc1NC(=O)Cn1cc(C(=O)c2ccncc2)c(=O)c2cc(C)ccc21	none (no result: D3 antag, TSHR antag, B2AR arrestin)
CCn1cc(S(=O)(=O)c2ccccc2)c(=O)c2cc(F)c(N3CCCCCC3)cc21	none (no result: D3 antag, TSHR antag, B2AR arrestin)
CCOC(=O)CCCNC(=O)c1cncc(Br)c1	D3 ag 31.2
Cc1nc2cc(C(=O)NCCC3=CCCCC3)ccc2n1-c1ccc(Br)cc1	none (no result: D3 antag, TSHR antag, B2AR arrestin)
CCOc1ccc(N2CC(c3nc4ccccc4n3CCCOc3ccccc3)CC2=O)cc1 (stereo not given)	none (no result: D3 antag, TSHR antag, B2AR arrestin)
CNCCCOc1ccc2c(c1)CCC2	none
OC(CNCC1CCCO1)COc1ccc(OCC(O)CNCC2CCCO2)cc1 (stereo not given)	none
CCOC(=O)c1c(NC(=O)CN2CCCc3ccccc32)sc(C)c1C	none
COc1ccccc1COCC(O)CNCC1(N2CCCCC2)CCCCC1 (stereo not given)	D3 antag -60.3
O=C(CSc1nc2ccsc2c(=O)n1NC(=O)c1ccccc1)Nc1nccs1	D3 antag -59
O=C(CCN1CCN(c2ccc(F)cc2)CC1)Nc1ccccc1F	none
CN1CCN(C2Cc3cc(Cl)ccc3Sc3cc(F)ccc32)CC1 (stereo not given)	D3 antag -93 (no result: TSHR antag, B2AR arrestin)
Cc1ncc(C)c2c([N+](=O)[O-])cccc12	none (no result: TSHR antag, B2AR arrestin)
O=C(CCN1CCCCC1)c1ccc2c(c1)OCO2	D3 antag -65
Cc1cc(C)c(C#N)c(N2CCN(CCOc3ccc(Cl)cc3)CC2)n1	D3 antag -78
COc1ccc(Oc2nc3c(c(=O)n(Cc4ccccc4Cl)c(=O)n3C)n2C)cc1	none (no result: D3 antag, TSHR antag, B2AR arrestin)
COc1ccc([N+](=O)[O-])cc1NCc1cccc([N+](=O)[O-])c1	D3 antag -53
CC(C)NC(=O)[C@]1(C)CCC[C@@]2(C)C3CC[C@@]4(C)C[C@]3(CCC21)CC4=O (stereo not given in full)	none
COc1cccc(-n2c(=O)c3c(C)c(C)sc3n(Cc3ccccc3C#N)c2=O)c1	none (no result: D3 antag, TSHR antag, B2AR arrestin)
COc1ccc2c(c1)c(CC(=O)Nc1nnc(C3CC3)s1)c(C)n2C(=O)c1ccc(Cl)cc1	D3 ag 54
Cc1ccc(CNC(=O)CCCN2C(=O)CCn3nc(-c4cn(C)c5ccccc45)cc32)cc1	none (no result: D3 antag, TSHR antag, B2AR arrestin)
COc1cccc(OCC(O)CN2CCC(Cc3ccccc3)CC2)c1 (stereo not given)	none
CSCC[C@H](NC(=O)c1cc([N+](=O)[O-])ccc1Cl)c1nc2ccccc2[nH]1	none
COc1ccccc1C(=O)NCCSc1c(C)[nH]c2ccccc12	none (no result: D3 antag, TSHR antag, B2AR arrestin)
COc1ccc(C2CC(=O)N(CC(=O)Nc3ccc(C(C)=O)cc3)c3ccccc3S2)cc1OC (stereo not given)	none (no result: D3 antag, TSHR antag, B2AR arrestin)
CC[C@@H](C)[C@@H](N)C1=N[C@H](C(=O)N[C@@H](CC(C)C)C(=O)N[C@@H](CCC(=O)O)C(=O)N[C@@H](C(=O)N[C@@H]2CCCCNC(=O)[C@@H](CC(N)=O)NC(=O)[C@@H](CC(=O)O)NC(=O)[C@@H](Cc3cnc[nH]3)NC(=O)[C@@H](Cc3ccccc3)NC(=O)[C@@H]([C@H](C)CC)NC(=O)[C@@H](CCCN)NC2=O)[C@@H](C)CC)CS1	none (no result: D3 antag, TSHR antag, B2AR arrestin)
COc1ccc(-c2ccc3c(N)c(C(=O)Nc4cccc(C)c4)sc3n2)cc1	none (no result: D3 antag, TSHR antag, B2AR arrestin)
CCOc1ccccc1NC(=O)Nc1ccc2nc(N3CCN(C)CC3)cc(C)c2c1	none (no result: D3 antag, TSHR antag, B2AR arrestin)
O=C1CN(C(=O)COc2ccc(Cl)cc2)C(c2ccc(F)cc2)c2cc(Cl)ccc2N1 (stereo not given)	none (no result: D3 antag, TSHR antag, B2AR arrestin)
N#Cc1c2c(c(NCc3cccnc3)n3c1nc1ccccc13)CCC2	D3 antag -53
CC(C)Cn1cnc2c(c(-c3ccccc3)c(-c3ccccc3)n2Cc2ccco2)c1=N	D3 antag -62
Cn1c2ccccc2c2cnn(CC(=O)NCCCN3CCN(c4ccccc4F)CC3)c(=O)c21	D3 antag -90
CN(C)CCCOc1nn(Cc2ccccc2)c2ccccc12	D3 antag -93
CCCn1c2ccccc2c2cnn(CC(=O)NCCCN3CCN(c4ccccc4)CC3)c(=O)c21	D3 antag -83
COc1ccc(CN2CCCC(C(=O)N3CCc4ccccc4C3)C2)cc1OC (stereo not given)	D3 antag -61
COc1ccc(C(CC(=O)N2CCOCC2)c2c(OC)cc(OC)c3c(-c4ccccc4)cc(=O)oc23)cc1 (stereo not given)	TSHR antag -82
Cc1ccc(NC(=S)N/N=C2/CCCCc3ccccc32)cc1	D3 antag -52
COc1ccc(-c2ccc(OC)cc2)cc1	D3 antag inconclusive
CN1C(=O)Cc2cc(S(=O)(=O)NCc3ccccc3Cl)ccc21	none (no result: D3 antag, TSHR antag, B2AR arrestin)
Nc1nonc1-n1nnc(C(=O)N/N=C/c2cccc(Cl)c2)c1CSc1ccc(Cl)cc1	none
CCS(=O)(=O)N1CC(=O)N(c2ccc(Cl)cc2C)C(C)(C(=O)NC2CCCCCC2)C1 (stereo not given)	none (no result: D3 antag, TSHR antag, B2AR arrestin)
Cc1ccc(C)c(N2CCN(C(c3ccc(F)cc3)c3nnc(-c4ccccc4)o3)CC2)c1 (stereo not given)	none (no result: D3 antag, TSHR antag, B2AR arrestin)
CC(C)C[C@H]1CN=C(Nc2ccccc2)N1CCCC1CCCC1	D3 antag -51.3
Cc1nn(C(C)(C)C)c(OC(=O)c2cccs2)c1Sc1ccccc1	D3 antag -53
Cc1ccc(-c2nc3c(Cl)cc(C(F)(F)F)cn3c2Cc2ccsc2)cc1	D3 antag -59 (no result: TSHR antag, B2AR arrestin)
CC(NC(=O)[C@H](NC(=O)[C@@H]1Cc2ccccc2CN1)c1ccccc1)c1ccccc1 (stereo not given in full)	none
CCCCc1nnc(NC(=O)CCc2ccccc2)s1	none
CCc1ccc2c(c1)Sc1ccccc1CC2N1CCN(C)CC1 (stereo not given)	D3 antag -116 (no result: TSHR antag, B2AR arrestin)
COCCNC(=O)Cn1cnc([N+](=O)[O-])n1	D3 antag -71
Cc1ccc(Cn2c(CN3CCN(C(=O)c4ccco4)CC3)nc3c2c(=O)n(C)c(=O)n3C)cc1	D3 ag 37
COC(=O)C1CCCN1S(=O)(=O)c1ccc2ccccc2c1 (stereo not given)	D3 antag inconclusive, TSHR antag -78
